Our source for the AC50 and outcome values is PubChem BioAssay (EPA / NIEHS).

A short description of experiment [1]: ATG_GLI_CIS: Attagene CIS-FACTORIAL HepG2 Assay for human Zinc Finger Protein GLI1 (AID 2282945). As to conditions: HepG2, Attagene cis-factorial reporter mRNA, GLI element; actives raise or lower the signal. The method in brief: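 HepG2 cells transiently transfected with cis-promoter multiplexed reporter units report endogenous transcription factor activity. After 24 h chemical exposure, reporter mRNA was quantified by RT-PCR, 6-FAM labelling, HpaI digestion and capillary electrophoresis, with bidirectional fitting against DMSO.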

Experiment [2] addresses Bile acid receptor (Homo sapiens) (UniProt Q96RI1). Kind of experiment: ATG_IR1_CIS: Attagene CIS-FACTORIAL HepG2 Assay for human Nuclear Receptor Subfamily 1 Group H Member 4 (NR1H4), IR1 submotif (AID 2282946). The note with it: IR1 reporter transcription, actives raise or lower the signal. The method in brief: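 Transient MRTU transfection, HepG2; 24 h dosing; RNA → RT-PCR → 6-FAM primer extension → HpaI digest → capillary electrophoresis fluorescence. Gain/loss of signal fitted relative to DMSO.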

A short description of experiment [3]: ATG_ISRE_CIS: Attagene CIS-FACTORIAL HepG2 Assay for human Interferon Regulatory Factor 1 (IRF1) binding to an Interferon-Stimulated Response Element (ISRE) (AID 2282948). As to conditions: HepG2 ISRE cis-reporter (Attagene), mRNA transcription readout; actives raise or lower the signal. The method in brief:
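Cell-based cis-reporter assay; HepG2; 24 h exposure; reporter mRNA by RT-PCR plus capillary electrophoresis fluorescence; activity in either direction scored relative to DMSO.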

Experiment [4] is described as follows: ATG_M_32_CIS: Attagene CIS-FACTORIAL HepG2 Assay for M32 Transcription Factor (Internal Marker) (AID 2282949).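 Note: background control marker of the multiplexed CIS panel rather than a real target.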 As to conditions: HepG2 Attagene cis-factorial M32 reporter, mRNA; actives raise or lower the signal. The essentials:
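Following 24 h chemical exposure of HepG2 cells transiently expressing cis-promoter reporter constructs, reporter transcript levels were determined by RT-PCR with fluorescent labelling and capillary electrophoresis, then fitted bidirectionally against DMSO.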

Experiment [5] is described as follows: ATG_M_06_CIS: Attagene CIS-FACTORIAL HepG2 Assay for M06 Transcription Factor (Internal Marker) (AID 2282950). As to conditions: HepG2 Attagene CIS-FACTORIAL M06 internal marker reporter; actives raise or lower the signal. The essentials:
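Cells (HepG2, transiently carrying cis-driven reporter units) receive chemical for 24 h before RNA isolation. Reporter cDNA is PCR-amplified, FAM-labelled by primer extension, HpaI-digested and sized on a capillary analyser.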

Experiment [6] addresses Hypoxia-inducible factor 1-alpha (Homo sapiens) (UniProt Q16665). Kind of experiment: ATG_HIF1a_CIS: Attagene CIS-FACTORIAL HepG2 Assay for human Hypoxia Inducible Factor 1 (HIF1A) (AID 2282951). As to conditions: HepG2 Attagene cis-factorial HIF1a reporter transcription; actives raise or lower the signal. The method in brief:
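Cis-element reporter constructs were transiently transfected into HepG2 cells, which were treated for 24 h; reporter RNA was reverse-transcribed, amplified, labelled and resolved by capillary electrophoresis.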

Experiment [7] has as its target Hepatocyte nuclear factor 6 (Homo sapiens) (UniProt Q9UBC0). Kind of experiment: ATG_HNF6_CIS: Attagene CIS-FACTORIAL HepG2 Assay for human Hepatocyte Nuclear Factor 6 (HNF6) (AID 2282952). As to conditions: HepG2 Attagene cis-factorial HNF6 reporter transcription; actives raise or lower the signal. The essentials: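 HepG2, transient MRTU transfection (cis promoters); 24 h chemical exposure; total RNA → oligo(dT) RT → PCR → 6-FAM labelling → HpaI cut → CE; bidirectional fit vs DMSO.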

For experiment [8], the target named is Heat shock factor protein 1 (Homo sapiens) (UniProt Q00613). Kind of experiment: ATG_HSE_CIS: Attagene CIS-FACTORIAL HepG2 Assay for human Heat Shock Transcription Factor 1 (HSE) (AID 2282953). The note with it: HepG2 HSE cis-reporter, Attagene RNA transcription; actives raise or lower the signal. The essentials:
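Liver-derived HepG2 cells carry transiently introduced multiple reporter units governed by cis promoters. Reporter RNA measured 24 h post-dose through reverse transcription, PCR amplification, fluorescent labelling and capillary electrophoresis, normalised to DMSO.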

Experiment [9] is described as follows: ATG_MRE_CIS: Attagene CIS-FACTORIAL HepG2 Assay for human Metal Responsive Element (MRE) (AID 2282954). The note with it: HepG2 MRE cis-reporter transcription, Attagene multiplex; actives raise or lower the signal. The essentials:
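HepG2 cells transiently transfected with multiple cis-element reporter units measure endogenous MTF1-driven transcription. After 24 h compound exposure, reporter mRNA is quantified by RT-PCR with 6-FAM labelling, HpaI digestion and capillary electrophoresis; bidirectional fits versus DMSO.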

A short description of experiment [10]: ATG_PBREM_CIS: Attagene CIS-FACTORIAL HepG2 Assay for human Phenobarbital-responsive Enhancer Module (PBREM) (AID 2282955). The note with it: HepG2 PBREM cis-reporter, Attagene multiplexed transcription; actives raise or lower the signal. The essentials: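 Multiplexed cis-reporter readout in human hepatoma HepG2 cells; PBREM-regulated transcript quantified after 24 h exposure by fluorescent RT-PCR fragment analysis. Signal changes up or down fitted relative to DMSO.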

Experiment [11] deals with Paired box protein Pax-6 (Homo sapiens) (UniProt P26367). Kind of experiment: ATG_Pax6_CIS: Attagene CIS-FACTORIAL HepG2 Assay for human Paired Box 6 (PAX6) (AID 2282956). The note with it: HepG2 CIS-FACTORIAL PAX6 reporter transcription, RNA readout; actives raise or lower the signal. The method in brief: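 Multiplexed cis-reporter HepG2 system; 24 h treatment; reporter mRNA read by RT-PCR/CE fluorescence; bidirectional fit vs DMSO.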

Experiment [12] is described as follows: ATG_PXRE_CIS: Attagene CIS-FACTORIAL HepG2 Assay for human Pregnane X Receptor Element (PXRE) (AID 2282957). As to conditions: HepG2 Attagene CIS-FACTORIAL PXRE reporter, mRNA; actives raise or lower the signal. The method in brief: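 Transfect HepG2 with MRTUs (cis promoter elements); dose chemical, incubate 24 h; isolate RNA, RT with oligo(dT), PCR, 6-FAM label, HpaI cut, CE. Gain/loss fit vs DMSO.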

Experiment [13] can be described thus: ATG_PPRE_CIS: Attagene CIS-FACTORIAL HepG2 Assay for human Peroxisome Proliferator-activated Response Element (PPRE) (AID 2282958). The note with it: HepG2 PPRE cis-element reporter, Attagene transcription factor profiling; actives raise or lower the signal. The method in brief:
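DMSO served as negative control and baseline for bidirectional curve fitting. Signal came from PPRE-regulated reporter mRNA in HepG2 cells, measured 24 h post-dosing by RT-PCR, 6-FAM primer extension and capillary electrophoresis.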

Experiment [14] is described as follows: ATG_RORE_CIS: Attagene CIS-FACTORIAL HepG2 Assay for human RAR-related Orphan Receptor Element (RORE) (AID 2282959). The note with it: HepG2 Attagene cis-factorial RORE reporter, mRNA; actives raise or lower the signal. The essentials: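 Transfect HepG2 with MRTUs; treat 24 h; extract RNA; RT with oligo(dT); PCR with reporter-specific primers; 6-FAM primer extension; HpaI digest 2 h at 37 C; capillary electrophoresis. Fit vs DMSO, bidirectional.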

Experiment [15] in a line: ATG_Sox_CIS: Attagene CIS-FACTORIAL HepG2 Assay for human SRY-box transcription factor (SOX) (AID 2282960). As to conditions: HepG2 Attagene cis-factorial SOX reporter, mRNA; actives raise or lower the signal. The method in brief:
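Fluorescence-labelled cDNA fragments from reporter transcripts, sized by CE, give the signal. Cells: HepG2, transiently transfected with cis-regulated reporter units. Exposure 24 h; DMSO negative control; bidirectional curve fitting.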

Experiment [16] concerns the target Transcription factor Sp1 (Homo sapiens) (UniProt P08047). Kind of experiment: ATG_Sp1_CIS: Attagene CIS-FACTORIAL HepG2 Assay for human Specificity Protein 1 (Sp1) (AID 2282961). As to conditions: HepG2 Sp1 cis-reporter transcription, actives raise or lower the signal. The method in brief:
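Chemicals are dosed onto HepG2 cells transfected with multiple cis-promoter reporter constructs, and after 24 h reporter RNA is reverse-transcribed, PCR-amplified and resolved by capillary electrophoresis for fluorescence quantitation; activity is scored up or down against DMSO.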

Experiment [17] in a line: ATG_SREBP_CIS: Attagene CIS-FACTORIAL HepG2 Assay for human Sterol Regulatory Element Binding (SREBP) (AID 2282962). As to conditions: HepG2 Attagene cis-factorial SREBP reporter, mRNA; actives raise or lower the signal. The method in brief: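 mRNA induction of transfected cis-promoter reporters in HepG2 cells, 24 h post-dose. Detection: RT-PCR with 6-FAM-labelled products, HpaI digest, capillary electrophoresis. DMSO served as negative control and baseline.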

Experiment [18] can be described thus: ATG_TA_CIS: Attagene CIS-FACTORIAL HepG2 Assay for human TA Basal Promoter (AID 2282964). The note with it: HepG2 Attagene CIS-factorial TA basal promoter reporter; actives raise or lower the signal. The essentials: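 Background internal-marker endpoint from a 52-component HepG2 cis-reporter panel. Cells treated 24 h; reporter transcripts quantified via RT-PCR and CE fluorescence against DMSO baseline.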

Experiment [19] addresses Signal transducer and activator of transcription 3 (Homo sapiens) (UniProt P40763). Kind of experiment: ATG_STAT3_CIS: Attagene CIS-FACTORIAL HepG2 Assay for human Signal Transducer and Activator of Transcription 3 (STAT3) (AID 2282963). The note with it: HepG2, Attagene cis-factorial STAT3 reporter transcription; actives raise or lower the signal. The essentials: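 HepG2 cells transiently transfected with cis-element-driven multiple reporter transcription units; after 24 h chemical exposure, reporter mRNA measured by RT-PCR, 6-FAM primer-extension labelling, HpaI digestion and capillary electrophoresis. Bidirectional fitting versus DMSO baseline.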

Molecules are shown by their SMILES. Activity calls are given as the source filed them. Rule for the calls: active = hit-call score of the fitted dose curve at least 0.9, where 1 is the maximum; inactive = score below 0.9.

Sequence of Hepatocyte nuclear factor 6 (Homo sapiens) (Q9UBC0 whole entry, looked up): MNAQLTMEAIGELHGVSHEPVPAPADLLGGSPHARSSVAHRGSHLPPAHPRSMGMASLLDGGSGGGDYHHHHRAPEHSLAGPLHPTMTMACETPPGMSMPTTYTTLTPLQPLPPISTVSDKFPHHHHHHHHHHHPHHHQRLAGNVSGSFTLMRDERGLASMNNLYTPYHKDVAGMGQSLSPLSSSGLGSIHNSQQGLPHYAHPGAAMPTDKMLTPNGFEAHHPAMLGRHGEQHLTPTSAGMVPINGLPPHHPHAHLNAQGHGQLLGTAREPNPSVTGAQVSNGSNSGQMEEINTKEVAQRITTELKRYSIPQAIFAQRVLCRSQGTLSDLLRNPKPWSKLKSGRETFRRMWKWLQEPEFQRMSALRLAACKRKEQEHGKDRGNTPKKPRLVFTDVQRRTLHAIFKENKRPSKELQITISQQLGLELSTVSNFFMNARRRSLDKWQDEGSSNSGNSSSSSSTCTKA
Sequence of Hypoxia-inducible factor 1-alpha (Homo sapiens) (Q16665 whole entry, looked up): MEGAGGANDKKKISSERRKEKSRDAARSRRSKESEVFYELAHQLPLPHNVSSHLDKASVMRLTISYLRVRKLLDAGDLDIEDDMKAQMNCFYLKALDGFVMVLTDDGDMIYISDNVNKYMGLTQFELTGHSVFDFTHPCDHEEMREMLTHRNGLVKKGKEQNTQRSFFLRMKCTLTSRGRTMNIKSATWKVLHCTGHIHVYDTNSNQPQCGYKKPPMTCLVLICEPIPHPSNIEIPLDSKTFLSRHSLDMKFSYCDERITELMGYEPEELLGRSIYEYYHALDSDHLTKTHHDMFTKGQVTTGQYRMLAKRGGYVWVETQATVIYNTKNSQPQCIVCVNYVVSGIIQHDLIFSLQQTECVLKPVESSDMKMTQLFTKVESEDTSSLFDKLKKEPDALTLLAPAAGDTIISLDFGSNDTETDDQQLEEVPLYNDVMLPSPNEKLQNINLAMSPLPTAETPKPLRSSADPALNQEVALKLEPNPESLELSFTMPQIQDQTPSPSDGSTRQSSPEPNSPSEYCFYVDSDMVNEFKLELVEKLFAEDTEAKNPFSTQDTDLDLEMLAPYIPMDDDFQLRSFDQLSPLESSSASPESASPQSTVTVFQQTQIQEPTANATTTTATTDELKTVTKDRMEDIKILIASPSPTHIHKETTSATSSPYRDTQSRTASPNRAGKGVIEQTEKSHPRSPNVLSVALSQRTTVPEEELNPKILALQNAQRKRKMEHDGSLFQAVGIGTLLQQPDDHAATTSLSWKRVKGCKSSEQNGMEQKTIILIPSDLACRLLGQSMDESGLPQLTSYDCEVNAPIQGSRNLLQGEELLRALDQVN
Sequence of Heat shock factor protein 1 (Homo sapiens) (Q00613 whole entry, looked up): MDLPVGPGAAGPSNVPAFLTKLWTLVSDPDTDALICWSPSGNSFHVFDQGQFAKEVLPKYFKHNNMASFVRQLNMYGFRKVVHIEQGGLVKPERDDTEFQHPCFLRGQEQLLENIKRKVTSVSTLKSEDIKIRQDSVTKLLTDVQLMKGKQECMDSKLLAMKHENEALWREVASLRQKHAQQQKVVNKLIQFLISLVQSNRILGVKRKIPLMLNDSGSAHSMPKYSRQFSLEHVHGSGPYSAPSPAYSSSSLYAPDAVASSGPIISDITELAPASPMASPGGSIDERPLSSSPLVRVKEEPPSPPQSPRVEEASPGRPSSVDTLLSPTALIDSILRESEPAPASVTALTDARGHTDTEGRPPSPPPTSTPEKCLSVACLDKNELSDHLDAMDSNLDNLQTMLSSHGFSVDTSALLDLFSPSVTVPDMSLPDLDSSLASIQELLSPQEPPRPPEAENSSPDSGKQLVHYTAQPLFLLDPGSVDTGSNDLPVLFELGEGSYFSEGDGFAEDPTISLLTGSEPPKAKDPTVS
Sequence of Signal transducer and activator of transcription 3 (Homo sapiens) (P40763 whole entry, looked up): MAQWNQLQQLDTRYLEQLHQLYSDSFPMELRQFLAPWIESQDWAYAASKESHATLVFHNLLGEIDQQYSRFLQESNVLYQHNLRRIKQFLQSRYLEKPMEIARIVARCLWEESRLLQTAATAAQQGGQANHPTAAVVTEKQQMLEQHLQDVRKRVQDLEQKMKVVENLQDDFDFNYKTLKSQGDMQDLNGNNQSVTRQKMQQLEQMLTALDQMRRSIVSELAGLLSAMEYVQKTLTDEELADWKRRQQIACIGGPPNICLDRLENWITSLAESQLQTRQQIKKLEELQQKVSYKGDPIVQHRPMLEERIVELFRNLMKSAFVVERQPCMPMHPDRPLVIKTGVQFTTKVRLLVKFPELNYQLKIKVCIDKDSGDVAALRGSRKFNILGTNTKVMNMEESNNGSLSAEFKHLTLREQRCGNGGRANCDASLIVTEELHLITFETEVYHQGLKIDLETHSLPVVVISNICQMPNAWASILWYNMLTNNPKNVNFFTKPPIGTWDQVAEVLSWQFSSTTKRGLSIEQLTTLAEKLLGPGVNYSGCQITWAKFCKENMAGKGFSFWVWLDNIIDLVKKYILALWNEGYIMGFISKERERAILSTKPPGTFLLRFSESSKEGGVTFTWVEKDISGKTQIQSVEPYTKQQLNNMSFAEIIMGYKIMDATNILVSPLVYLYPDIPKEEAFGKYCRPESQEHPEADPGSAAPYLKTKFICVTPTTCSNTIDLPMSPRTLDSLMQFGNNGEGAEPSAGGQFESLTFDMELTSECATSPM
Sequence of Bile acid receptor (Homo sapiens) (Q96RI1 whole entry, looked up): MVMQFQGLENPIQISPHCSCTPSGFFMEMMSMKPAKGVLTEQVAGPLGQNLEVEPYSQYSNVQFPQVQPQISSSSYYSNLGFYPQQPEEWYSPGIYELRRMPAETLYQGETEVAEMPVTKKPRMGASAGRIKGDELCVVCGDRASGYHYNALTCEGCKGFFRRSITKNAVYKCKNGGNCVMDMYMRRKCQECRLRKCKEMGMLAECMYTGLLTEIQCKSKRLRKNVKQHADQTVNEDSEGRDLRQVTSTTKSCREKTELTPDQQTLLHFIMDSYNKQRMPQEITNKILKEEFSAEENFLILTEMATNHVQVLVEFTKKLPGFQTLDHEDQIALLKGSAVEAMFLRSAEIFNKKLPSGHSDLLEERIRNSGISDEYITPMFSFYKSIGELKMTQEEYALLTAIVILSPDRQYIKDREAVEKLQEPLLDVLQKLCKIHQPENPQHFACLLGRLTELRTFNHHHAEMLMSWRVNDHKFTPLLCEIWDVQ
Sequence of Paired box protein Pax-6 (Homo sapiens) (P26367 whole entry, looked up): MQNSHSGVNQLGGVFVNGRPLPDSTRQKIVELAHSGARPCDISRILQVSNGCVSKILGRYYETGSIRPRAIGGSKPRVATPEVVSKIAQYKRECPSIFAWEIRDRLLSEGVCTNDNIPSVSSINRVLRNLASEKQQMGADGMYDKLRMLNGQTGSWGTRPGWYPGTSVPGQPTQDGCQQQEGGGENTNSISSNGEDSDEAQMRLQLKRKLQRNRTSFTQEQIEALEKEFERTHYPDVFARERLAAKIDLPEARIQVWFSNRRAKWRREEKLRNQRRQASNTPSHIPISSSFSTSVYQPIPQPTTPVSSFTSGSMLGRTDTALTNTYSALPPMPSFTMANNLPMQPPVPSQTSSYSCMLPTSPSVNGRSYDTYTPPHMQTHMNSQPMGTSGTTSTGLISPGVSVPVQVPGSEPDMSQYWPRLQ
Sequence of Transcription factor Sp1 (Homo sapiens) (P08047 whole entry, looked up): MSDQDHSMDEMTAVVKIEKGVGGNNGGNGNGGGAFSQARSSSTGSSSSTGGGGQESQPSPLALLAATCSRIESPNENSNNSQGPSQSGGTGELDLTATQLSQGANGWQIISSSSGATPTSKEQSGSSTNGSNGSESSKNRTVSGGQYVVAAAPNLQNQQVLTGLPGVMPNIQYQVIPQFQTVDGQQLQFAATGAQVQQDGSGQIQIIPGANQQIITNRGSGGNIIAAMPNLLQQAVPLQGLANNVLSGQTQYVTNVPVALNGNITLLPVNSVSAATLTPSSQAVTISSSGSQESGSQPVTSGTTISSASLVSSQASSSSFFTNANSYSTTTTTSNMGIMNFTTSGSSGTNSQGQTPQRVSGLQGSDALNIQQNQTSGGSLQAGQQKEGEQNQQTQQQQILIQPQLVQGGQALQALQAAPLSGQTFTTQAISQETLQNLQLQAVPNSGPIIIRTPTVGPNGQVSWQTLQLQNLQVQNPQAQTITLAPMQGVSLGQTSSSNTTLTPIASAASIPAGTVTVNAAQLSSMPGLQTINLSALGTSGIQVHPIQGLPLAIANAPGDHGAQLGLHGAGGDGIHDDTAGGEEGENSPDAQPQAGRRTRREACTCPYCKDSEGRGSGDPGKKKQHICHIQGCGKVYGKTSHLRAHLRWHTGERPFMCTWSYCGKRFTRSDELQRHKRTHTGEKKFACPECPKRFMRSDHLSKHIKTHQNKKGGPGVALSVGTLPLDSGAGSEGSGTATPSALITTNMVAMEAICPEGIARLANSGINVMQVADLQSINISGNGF

Regarding `CCc1cc(Cc2cc(CC)c(N)c(CC)c2)cc(CC)c1N`, the half-maximal activity concentration (AC50) was 60.5 µM (active) in experiment [1]; 56.6 µM (active) in [7]; 60 µM (active) in experiment [8]; 26.1 µM (active) in experiment [9]; 33.4 µM (active) in [11]; 1.1 µM (active) in [12]. Moreover, the half-maximal activity concentration (AC50) is 29.3 µM (active) in experiment [15] and 3.95 µM (active) in experiment [17]. The compound was classed as inactive in experiment [2], in experiment [3], in [4], in experiment [5], in [6] and in experiment [10]. Also, the call in [13], in experiment [14], in [16] and in [18] was inactive.

Regarding `CCCCCCCCn1sc(Cl)c(Cl)c1=O`, the AC50 in experiment [1] is 11.1 µM (active); in experiment [4], 15.9 µM (active); in experiment [8], 11.1 µM (active); in [12] it was 4.27 µM (active); in experiment [17] it was 14.5 µM (active); in [18], 8.12 µM (active). Besides, the call in experiment [2], in [3], in experiment [5], in [7], in [9] and in experiment [10] was inactive. For the same compound, the call in experiment [11], in experiment [13], in [14], in [15], in [16] and in experiment [19] was inactive.

Regarding `c1ccc(C[P+](c2ccccc2)(c2ccccc2)c2ccccc2)cc1`, the outcome in [1], in experiment [2], in experiment [4], in [5], in experiment [7] and in experiment [8] was inactive. Further, the result in experiment [10], in experiment [11], in [12], in [13], in experiment [14] and in experiment [15] was inactive. The compound was called inactive in [16] and in [17]. Moreover, the results for the AC50 in experiment [3] and in [9] were 31.3 µM (active) and 59.4 µM (active), respectively.

Consider `O=C(F)C1(F)C(F)(F)C(F)(F)C(F)(F)C(F)(F)C1(F)F`, for which the outcome in experiment [1], in experiment [2], in experiment [3], in [4], in experiment [5] and in experiment [6] was inactive. The compound was called inactive in experiment [7], in experiment [8], in [9], in experiment [10], in [11] and in experiment [12]. Moreover, the compound was called inactive in [13], in [14], in experiment [15], in experiment [16], in [17] and in [19].

For `O=S(=O)(OCC(F)(F)F)C(F)(F)C(F)(F)C(F)(F)C(F)(F)F`, the result in experiment [1], in [2], in [4], in experiment [5], in experiment [7] and in experiment [8] was inactive. The compound was called inactive in experiment [9], in experiment [10], in experiment [11], in experiment [12], in experiment [13] and in [14]. Also, the outcome in experiment [15], in experiment [16], in experiment [17], in experiment [19] and in experiment [18] was inactive. Besides, in experiment [3], the AC50 was 63.2 µM (active).

In the case of `CCCCCCCC/C=C\CCCCCCCC(=O)OCC(O)CO` (configuration not stated), the call in [1], in [2], in [3], in [4], in [5] and in experiment [7] was inactive. In addition, the compound was called inactive in experiment [8], in [9], in [10], in experiment [11], in experiment [12] and in experiment [13]. For the same compound, the compound was classed as inactive in [14], in experiment [15], in experiment [16], in [17] and in [18]. The AC50 in experiment [6] was 100 µM (active).

In the case of `CCC/C=C/CO`, the outcome in [1], in experiment [2], in experiment [3], in [4], in [5] and in [6] was inactive. Besides, the compound was classed as inactive in experiment [7], in experiment [8], in [9], in experiment [12], in experiment [13] and in experiment [14]. In addition, the compound was classed as inactive in experiment [15], in experiment [16], in experiment [17] and in experiment [19].

What is called AC50 is the concentration giving half of the maximal activity seen.
